Our source for the outcome and AC50 values is PubChem BioAssay (EPA / NIEHS).

Values joined by “and” are separate entries in the source; they are usually repeats but may differ in a detail not shown here. Equal values may be shown once. Active and inactive are the calls of the source. Rule for the calls: active = hit-call score of the fitted dose curve at least 0.9, where 1 is the maximum; inactive = score below 0.9.

Read-out in one assay: matrix metalloproteinase-3 (MMP3), MMP3 (gene 4314)
The assay is described as follows: LTEA_HepaRG_MMP3: Life Technologies and Expression Analysis (LTEA) Assay for matrix metalloproteinase-3 (MMP3) using HepaRG (AID 2283519). The following applies: mRNA level, 48 h; actives raise or lower the signal. The method, boiled down: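 HepaRG cells (~100,000/well) in serum-free induction medium were dosed in duplicate for 48 h with an 8-point half-log series from 100 uM, 0.5% DMSO. MMP3 mRNA was quantified by Fluidigm TaqMan qRT-PCR, normalized to three housekeeping genes.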
Regarding `CSC(=O)c1cccc2nnsc12`, the compound was called inactive.
As for `c1ccc(Nc2ccccc2)cc1`, the outcome was inactive.
Broadly, the AC50 is the concentration at which the activity in the assay is half-maximal. In the case of `CCOC(=O)NCCOc1ccc(Oc2ccccc2)cc1`, the AC50 was 50 µM (active).
Consider `CC(C)(c1ccc(O)cc1)c1ccc(O)cc1`, for which the compound was classed as inactive.
For the compound `Oc1ccc(C(c2ccc(O)cc2)C(Cl)(Cl)Cl)cc1`, the half-maximal activity concentration (AC50) was 90.5 µM (active).
`CCOC(=O)c1ccc(O)cc1`: the compound was called inactive.
Turning to `CCCCCOC(=O)COc1cc(N2C(=O)C3=C(CCCC3)C2=O)c(F)cc1Cl`, the compound was called inactive.
Take `C[C@]12CC[C@@H]3c4ccc(O)cc4C[C@@H](CCCCCCCCCS(=O)CCCC(F)(F)C(F)(F)F)[C@H]3[C@@H]1CC[C@@H]2O` (some centres not stated): the AC50 is 0.084 µM (active).
Take `CCCCCCC(C)OC(=O)COc1nc(F)c(Cl)c(N)c1Cl` (configuration not stated): the compound was classed as inactive.
The same measure, in the same setting: as for `N[C@@H](Cc1cc(I)c(Oc2ccc(O)c(I)c2)c(I)c1)C(=O)O`, the entry is “inactive”; as for `CCNc1nc(N)nc(Cl)n1`, “inactive”.
The same measure, in the same setting: as for `COCCO`, the entry is “inactive”; as for `CCN(Cc1c(F)cccc1Cl)c1c([N+](=O)[O-])cc(C(F)(F)F)cc1[N+](=O)[O-]`, “inactive”.
Still for that read-out and setting: as for `CN(C)C(=O)Nc1ccc(Cl)c(Cl)c1`, the entry is “inactive”; as for `CCCCOCCOCCOCc1cc2c(cc1CCC)OCO2`, “inactive”.
Consider `CCOC(=O)C(C)Oc1ccc(Oc2cnc3cc(Cl)ccc3n2)cc1` (configuration not stated), for which the AC50 is 8.53 µM (active).
Regarding `CCSC(=O)N(CC(C)C)CC(C)C`, the compound was called inactive.
For the compound `COC(=O)CSc1cc(N=c2sc(=O)n3n2CCCC3)c(F)cc1Cl`, the compound was classed as inactive.
As to `c1ccc2[nH]c(-c3cscn3)nc2c1`, the compound was classed as inactive.
Still for that read-out and setting: as for `CCCCC(CC)COC(=O)c1ccccc1C(=O)O` (configuration not stated), the entry is “inactive”; as for `CCOC(=O)C(C)Oc1ccc(Oc2nc3ccc(Cl)cc3o2)cc1` (configuration not stated), “inactive”.
On the same count and under the same terms, as for `O=C(c1ccccc1)C1CCCCC1`, the entry is “inactive”.
Still for that read-out and setting: as for `COc1c(Cl)ccc(Cl)c1C(=O)O`, the entry is “inactive”.
For `CC(=O)[C@H]1CC[C@H]2[C@@H]3CCC4=CC(=O)CC[C@]4(C)[C@H]3CC[C@]12C`, the AC50 is 66 µM (active).
Take `CC1(C)C(C=C(Cl)Cl)C1C(=O)OCc1cccc(Oc2ccccc2)c1` (configuration not stated): the compound was classed as inactive.
On the same count and under the same terms, as for `S=C(S)NCCNC(=S)S.[Mn+2].[S-]C([S-])=NCCN=C([S-])[S-].[Zn+2]`, the entry is “inactive”.

Read-out in another assay: Paternally Expressed 10 (PEG10), PEG10 (gene 23089)
The assay can be described thus: LTEA_HepaRG_PEG10: Life Technologies and Expression Analysis (LTEA) Assay for Paternally Expressed 10 (PEG10) using HepaRG (AID 2283520).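 For AC50: differentiated HepaRG human liver cells in serum-free induction medium with 0.5% DMSO; PEG10 transcript by qRT-PCR normalised to ACTB GAPDH and POLR2A.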 The note with it: mRNA level, 48 h; actives raise or lower the signal. Put shortly: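 Chemicals tested on HepaRG cells for 48 h, highest concentration 100 uM. PEG10 expression assessed by qRT-PCR relative to DMSO control.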
Regarding `CSC(=O)c1cccc2nnsc12`, the compound was classed as inactive.
Still for that read-out and setting: as for `c1ccc(Nc2ccccc2)cc1`, the entry is “inactive”.
Turning to `CCOC(=O)NCCOc1ccc(Oc2ccccc2)cc1`, the AC50 is 29 µM (active).
Take `CC(C)(c1ccc(O)cc1)c1ccc(O)cc1`: the compound was called inactive.
Turning to `Oc1ccc(C(c2ccc(O)cc2)C(Cl)(Cl)Cl)cc1`, the half-maximal activity concentration (AC50) was 74.8 µM (active).
Regarding `CCOC(=O)c1ccc(O)cc1`, the outcome was inactive.
As to `CCCCCOC(=O)COc1cc(N2C(=O)C3=C(CCCC3)C2=O)c(F)cc1Cl`, the compound was classed as inactive.
Take `C[C@]12CC[C@@H]3c4ccc(O)cc4C[C@@H](CCCCCCCCCS(=O)CCCC(F)(F)C(F)(F)F)[C@H]3[C@@H]1CC[C@@H]2O` (some centres not stated): the half-maximal activity concentration (AC50) was 5.19 µM (active).
With `CCCCCCC(C)OC(=O)COc1nc(F)c(Cl)c(N)c1Cl` (configuration not stated), the result was inactive.
For the compound `N[C@@H](Cc1cc(I)c(Oc2ccc(O)c(I)c2)c(I)c1)C(=O)O`, the AC50 was 8.92 µM (active).
For the compound `CCNc1nc(N)nc(Cl)n1`, the result was inactive.
Take `COCCO`: the outcome was inactive.
On to `CCN(Cc1c(F)cccc1Cl)c1c([N+](=O)[O-])cc(C(F)(F)F)cc1[N+](=O)[O-]`, for which the half-maximal activity concentration (AC50) was 15.2 µM (active).
Still for that read-out and setting: as for `CN(C)C(=O)Nc1ccc(Cl)c(Cl)c1`, the figure is 63.8 µM (active).
`CCCCOCCOCCOCc1cc2c(cc1CCC)OCO2`: the result was inactive.
For the compound `CCOC(=O)C(C)Oc1ccc(Oc2cnc3cc(Cl)ccc3n2)cc1` (configuration not stated), the compound was called inactive.
Same read-out and setting: as for `CCSC(=O)N(CC(C)C)CC(C)C`, the entry is “inactive”; as for `COC(=O)CSc1cc(N=c2sc(=O)n3n2CCCC3)c(F)cc1Cl`, “inactive”.
As for `c1ccc2[nH]c(-c3cscn3)nc2c1`, the AC50 was 26.6 µM (active).
As to `CCCCC(CC)COC(=O)c1ccccc1C(=O)O` (configuration not stated), the compound was called inactive.
Same read-out and setting: as for `CCOC(=O)C(C)Oc1ccc(Oc2nc3ccc(Cl)cc3o2)cc1` (configuration not stated), the entry is “inactive”; as for `O=C(c1ccccc1)C1CCCCC1`, “inactive”; as for `COc1c(Cl)ccc(Cl)c1C(=O)O`, “inactive”.
In the case of `CC(=O)[C@H]1CC[C@H]2[C@@H]3CCC4=CC(=O)CC[C@]4(C)[C@H]3CC[C@]12C`, the AC50 is 7.52 µM (active).
In the case of `CC1(C)C(C=C(Cl)Cl)C1C(=O)OCc1cccc(Oc2ccccc2)c1` (configuration not stated), the call was inactive.
On to `S=C(S)NCCNC(=S)S.[Mn+2].[S-]C([S-])=NCCN=C([S-])[S-].[Zn+2]`, for which the concentration at half-maximal activity (AC50) was 110 nM (active) and 262 nM (active) and 190 nM (active).
